Inconclusive results are not listed. Entries that show only a call come without a potency. Activity calls are given as the source filed them. Calls follow the shape of the dose curve; as a rule, active = well fitted cell-killing curve with a large enough effect in the repeat runs; inconclusive = weak or mixed curves, or effect the other way; inactive = flat fitted curve, though single readings scatter.
Key:
[1] = cAMP Responsive Elements (CRE) small molecule antagonists, cell-based qHTS assay: qHTS cell viability counter screen (AID 2060913); settings: CRE-bla HEK293T viability, CellTiter-Glo luminescence, 5 h; series mostly up to 92.4 µM; also: nearly all actives have a fitted effect of over 40% in size
In short: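 Cytotoxicity read in the same wells as the CRE-bla HEK293T antagonist assay: after 3 h compound with 0.25 uM NKH477 final and 2 h beta-lactamase substrate, CellTiter-Glo luminescence measured.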

[2] = cAMP Responsive Elements (CRE) small molecule agonists, cell-based qHTS assay: qHTS cell viability counter screen (AID 2060914); settings: CRE-bla HEK293T viability, CellTiter-Glo luminescence, 5 h; series mostly up to 92.4 µM;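 also: viability read after 3 h of compound exposure; nearly all actives have a fitted effect of over 50% in size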
In short: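 Cytotoxicity counter screen multiplexed with the CRE-bla reporter assay in HEK 293T cells: 3 h compound exposure at 37 °C, followed by CellTiter-Glo luminescence measured in the same wells.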

Compound	Potency [1]	Potency [2]
CC(N)C12CC3CC(CC(C3)C1)C2 (stereo not given)	inactive	inactive
CC1=CC[C@@H](C(C)(C)O)CC1	inactive	inactive
CC1=CC(=O)NS(=O)(=O)O1	inactive	inactive
CC(=O)O[C@@]12CO[C@@H]1C[C@H](O)[C@@]1(C)C(=O)[C@H](O)C3=C(C)[C@@H](OC(=O)[C@H](O)[C@@H](NC(=O)OC(C)(C)C)c4ccccc4)C[C@@](O)([C@@H](OC(=O)c4ccccc4)[C@H]21)C3(C)C	inactive	inactive
Cc1cc(=O)[nH]c(=S)[nH]1	inactive	inactive
C[n+]1c2cc(N)ccc2cc2ccc(N)cc21 (tested in a mixture with another compound)	inactive	inactive
Cn1c(=O)c2[nH]cnc2n(C)c1=O	inactive	inactive
CC(=O)CCC1=C(C)CCCC1(C)C	inactive	inactive
COc1nccnc1CC(C)C	inactive	inactive
COC(=O)/C=C/c1ccccc1	inactive	inactive

Reference: PubChem BioAssay (Tox21)
